# Compound activity (PubChem BioAssay)
# G9a inh: blocks human histone lysine methyltransferase G9a. Q96KQ7. G9a H3K9 monomethylation, AlphaScreen, 2 h. Potency, µM (top dose mostly 102 µM), inactives show top-dose activity, negative = inhibition, hits mostly inhibitors. 350,000 compounds, 8.8% hits. AID 504332; further: on the % scale 0 is the no-effect control and ±100 the full control effect; nearly all actives have a fitted effect of over 75% in size
# Target sequence (Q96KQ7 913-1193 limits assumed): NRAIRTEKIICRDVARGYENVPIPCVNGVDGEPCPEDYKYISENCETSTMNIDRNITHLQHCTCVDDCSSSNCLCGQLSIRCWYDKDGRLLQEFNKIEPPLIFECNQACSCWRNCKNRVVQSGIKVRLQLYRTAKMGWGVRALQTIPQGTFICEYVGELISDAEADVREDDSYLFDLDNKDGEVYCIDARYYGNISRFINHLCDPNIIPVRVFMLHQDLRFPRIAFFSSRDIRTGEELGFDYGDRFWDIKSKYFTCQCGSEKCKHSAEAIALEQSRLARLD
#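 Step 1: enzyme (final 20 nM) with compound, 15 min RT. Step 2: substrate peptide 500 nM and SAM 20 uM, 2 h RT. Step 3: anti-H3K9me1 antibody and AlphaScreen beads, 10 min, then plate read.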
# Sfp inh: blocks B. subtilis Sfp PPTase activity. Q9F4F7. Biochemical Sfp PPTase activity, qHTS. Potency, µM, without a hit: largest response in the series, negative = inhibition, usual class: inhibitors. 310,000 compounds, 3.5% hits;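 further: the enzyme is Sfp with the accession as filed and its product quenches rhodamine fluorescence; 0% = enzyme reaction without inhibitor and -100% = no enzyme wells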
#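 Fluorescence-quenching assay with 15 nM Sfp, 5 uM rhodamine-CoA and 12.5 uM BHQ-2-labelled ybbR peptide in pH 7.6 Hepes/MgCl2 buffer. Enzyme was pre-incubated with compound for 15 min at room temperature. Rate was taken from the 30-min fluorescence change (525/598 nm).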
# HP1b chromo inh: inhibitors of HP1-beta chromodomain binding to methylated histone tails; P83916; 390,000 compounds, 0.56% hits; AlphaScreen HP1-beta / biotin-H3K9me3 peptide binding; AID 540317; Potency, µM (titrated, usually from 114 µM), inactives show at the top dose activity change, negative = inhibition, most hits filed as inhibitors; further: nearly all actives have a fitted effect of over 70% in size
# Target sequence (P83916 whole entry, looked up): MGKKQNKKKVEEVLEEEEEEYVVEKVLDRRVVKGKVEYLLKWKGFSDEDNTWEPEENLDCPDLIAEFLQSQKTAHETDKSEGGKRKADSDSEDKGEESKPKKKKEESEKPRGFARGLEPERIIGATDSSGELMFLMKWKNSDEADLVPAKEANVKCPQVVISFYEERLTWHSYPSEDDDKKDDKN
#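 AlphaScreen: HP1-beta (50 nM) preformed 30 min with biotin-H3(1-18)K9me3 peptide (50 nM) in PBS pH 7.4, 0.01% Tween-20. Compound added for 30 min at RT, then streptavidin donor/nickel chelate acceptor beads (10 ug/mL) for 30 min.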
# BAZ2B block: blocks human BAZ2B; AlphaScreen BAZ2B-H3K14Ac peptide displacement; Potency, µM (titrated, usually from 114 µM), for inactives: at the top dose activity change, negative = inhibition, actives largely listed as inhibitors; 360,000 compounds, 4.4% hits; Q9UIF8; further: on the % scale 0 is the no-effect control and ±100 the full control effect; nearly all actives have a fitted effect of over 60% in size
#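 Compounds, titrated to a top concentration of 110 uM, were incubated 30 min at room temperature with preformed BAZ2B/acetyl-K14 H3 peptide complex (50 nM each). Proximity signal was measured by AlphaScreen after 20 min with beads.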
# JMJD2A Tudor inh: inhibitors of human JMJD2A Tudor domain; O75164; AlphaScreen JMJD2A-Tudor / H3K4me3 peptide binding; Potency, µM (titrated, usually from 114 µM), for the others: at the top dose activity change, negative = inhibition, usual class: inhibitors; 390,000 compounds, 4.4% hits; further: on the % scale 0 is the no-effect control and ±100 the full control effect; nearly all actives have a fitted effect of over 50% in size
# * hit, by the source's call; u = inconclusive; x = not tested or not shown; [ ] = remark or other dose. Shown are actives, neighbours in structure and some others; about 12% of the full set was active somewhere. The call rests on the fitted dose curve; in most records, active means well fitted curve in the direction sought with a large enough effect; inconclusive means small, poorly fitted or top-dose-only effect, or another doubt; inactive means no such curve, though single readings can be large; an effect the other way counts as inactive or inconclusive. Potency means the concentration at half of the fitted maximal effect.
SMILES,G9a inh,Sfp inh,HP1b chromo inh,BAZ2B block,JMJD2A Tudor inh
Clc1ccc(CCNc2nc3ccccc3n3nnnc23)cc1,2%,26%,19%,-1%,-13%
O=C(NCC(c1ccco1)N1CCCCC1)c1cnc(Cl)c(Cl)c1 (stereo not drawn),x,x,19%,x,-16%
O=C(CN(CCc1ccccc1)S(=O)(=O)c1ccccc1)NCc1ccc(Cl)cc1,5%[59 µM],x,59%,5%,-9%
CNc1ccc(OC)cc1-n1cnc(-c2ccc([N+](=O)[O-])cc2)c1,x,5%,26%,-30%,-24%
CCOc1cc(N2CCOCC2)c(OCC)cc1NC(=O)CN1C(=O)NC(Cc2ccccc2)C1=O (stereo not drawn),u,-13%,27%,2%,4%
O=[N+]([O-])c1ccc(NNS(=O)(=O)c2cc(Cl)ccc2Cl)nc1,-7%[0.501 µM],35µM*,-8%,-19%,-33%
O=C(NC1CCCc2ccccc21)c1ccccc1Cl (stereo not drawn),-4%,13%,58%,-22%,13%[57.1 µM]
Cc1c(C)n(C(=O)CN2CCN(c3ccccc3)CC2)c2ccccc12,50µM*,u,-19%,u,u
Cc1ccc(NC(=O)c2cccnc2)cc1S(=O)(=O)N1CCOCC1,50µM*,x,33%,-6%,-16%
c1ccc(COc2ccc3nocc3c2)cc1,18%[2.33 µM],x,53%,27%,-4%
CSc1nsc(SC)c1C(=O)Nc1ccc(Cl)cc1,x,14%,39%,-2%,3%
CC(C)(C)OC(=O)CNC(=O)c1nc[nH]c1C(=O)N1CCNCC1,22%[2.33 µM],x,35%,79µM*,u
N=C(N)c1ccc(OCCCCCOc2ccc(C(=N)N)cc2)cc1,3%[21.5 µM],11%,35%,4%,-3%
CCC(=O)N1c2ccc(S(=O)(=O)CCC(=O)Nc3ccc(Br)c(C)c3)cc2CC1C (stereo not drawn),14µM*,x,-12%,x,22µM*
COC(=O)CCCC[C@H]1SC[C@H]2NC(=O)N[C@]21O,2.2µM*,40µM*,x,0.89µM*,x
Cc1ccccc1NC(=O)CC1SC(=NC2CCCCC2)NC1=O (stereo not drawn),-27%[59 µM],-14%,53%,10%,-9%
COc1cc2[nH]c(=S)n(Cc3cccs3)c(=O)c2cc1OC,11%,8%,44%,-10%,-7%
Cc1nc2c(C)cccn2c1/C(O)=C1\C(=O)C(=O)N(CCN2CCOCC2)C1c1cccs1 (stereo not drawn),20µM*,-6%,2%,u,u
COC(=O)C1CCN(C(=O)COC(=O)CNS(=O)(=O)c2ccc(SC)c([N+](=O)[O-])c2)CC1,7%[0.501 µM],x,-16%,-11%,-30%
O=C(CSc1ncnc2nc[nH]c12)c1ccccc1,u,16µM*,27%,u,-33%
O=C(NCc1nc(-c2ccccc2)cs1)c1ccccc1,28%,21%,-3%,3%,-2%[57.1 µM]
COc1ccc(Nc2nnc(SCC(=O)N3CCCC3)s2)cc1,35µM*,6%,37%,-6%,5%
O=C(CSc1nncc2ccccc12)Nc1ccccc1,u,7%,15%,0%,-1%
CCOC(=O)C1=C(C)N=c2s/c(=C/c3cccc(OCC(=O)O)c3)c(=O)n2C1c1ccc(F)cc1 (stereo not drawn),u,-27%,x,u,x
O=C(c1ccco1)N1CCN(S(=O)(=O)c2cccc3nsnc23)CC1,20%[59 µM],0%,39%,5%,-8%
SMILES,G9a inh,Sfp inh,HP1b chromo inh,BAZ2B block,JMJD2A Tudor inh
CCC1CCC2(CC1)NNC(=S)NN2,2µM*,56µM*,-66%,u,50µM*
Cc1ccnc(SC2CC(=O)N(c3ccc(Br)cc3)C2=O)n1 (stereo not drawn),x,-28%,21%,4%,-13%
c1coc(C2Nc3cccc4cccc(c34)N2)c1,u,3.2µM*,x,u,x
Oc1ccc(-c2csc(Nc3cccc4ccccc34)n2)cc1O,13µM*,50µM*,u,35µM*,40µM*
c1ccn(CCc2ccncc2)c1,x,x,u,x,-32%
O=C(CN1CCN(c2cccc(Cl)c2)CC1)Nc1nccs1,40µM*,6%,23%,u,-6%
COC(=O)C1=C(C(=O)OC)[C@@H]2Nc3ccccc3[C@@]23C[C@@H](C(=O)OC)N(S(=O)(=O)c2ccc(C(F)(F)F)cc2)C3=N1,x,1%,x,x,x
Cc1ccc(CNC(=O)c2cn(C)c(=O)c3c2c2ccccc2n3C)o1,1%[12.7 µM],22µM*,-9%,5%,-19%
COc1c(OC2OC(C(=O)O)C(O)C(O)C2O)cc(O)c2c(=O)cc(-c3ccccc3)oc12 (stereo not drawn),-22%,40µM*,17%,-3%,u
COc1ccccc1C(=O)Nc1ccc(Oc2ncnc3sc(-c4ccccc4)cc23)cc1,8%,2%,19%,-1%,-13%
COc1ccccc1CNS(=O)(=O)c1ccc2c(c1)NC(=O)CC(=O)N2,-1%[59 µM],x,15%,-3%,-19%
COc1cc(C(=O)N2CCc3c([nH]c4ccccc34)C2c2ccc(F)cc2)cc(OC)c1OC (stereo not drawn),u,x,7%[57 µM],-13%,u
COc1ccc2sc(N(CCCN(C)C)C(=O)c3ccc(C(=O)c4ccccc4)cc3)nc2c1,45µM*,x,-31%,u,50µM*
N#C/C(=C\c1cccs1)C(=O)NCc1ccccc1,23%[59 µM],8%,11%,3%,40µM*
Cc1ccc(C(=O)N2[C@@H]3CN(C)C(=O)[C@@]2(C)[C@H]2C(=O)N(Cc4ccccc4)C(=O)[C@@H]32)cc1,x,x,38%,x,-6%
CCc1c(C(C)S(=O)(=O)c2ccccc2)[nH]c(=O)n1CC (stereo not drawn),3.5µM*,50µM*,-32%,-13%,u
O=S(=O)(CCc1ccncc1)Cc1ccc2c3c(cccc13)CC2,50µM*,6%,25%,-3%,-4%
CC(=O)Nc1ccc2c(c1)nc1n2CCSC1,-10%,4%,49%,-6%,-4%
CC(C)[C@H](NC(=O)c1ccco1)C(=O)OCC(=O)N1CCc2ccccc21,u,19%,20%,6%,-7%
Cc1cccc(C)c1NC(=O)CSc1nc(-c2ccccc2)nc2c1Cc1c(CO)cnc(C)c1O2,2%[59 µM],x,41%,-11%,-2%
CCCCCCCCCCOC(=O)Cn1c(COc2ccc(OC)cc2)[n+](C)c2ccccc21,u,35µM*,16%,-17%,u
Clc1ccc(C2=CC(c3ccco3)n3ncnc3N2)cc1 (stereo not drawn),8.9µM*,u,27%,u,u
NC(=O)c1ccccc1NC(=O)CCCN1C(=O)CCC1=O,45µM*,6%,19%,8%,11%
Cc1ccc(N2CCN(C(=O)Nc3cccc([N+](=O)[O-])c3)CC2C)cc1 (stereo not drawn),u,12%,u,56µM*,u
c1ccc(CN(Cc2ccccc2)Cc2nnc(-c3cc4ccccc4[nH]3)o2)cc1,x,x,x,x,-13%
CN1CCN(c2ccc(NC(=S)NC(=O)/C=C/c3ccco3)cc2)CC1,45µM*,-23%,-21%,u,u
COc1cccc2cc(-c3ccnc(=S)[nH]3)oc12,0%,5%,x,3%,x
